The values below come from PubChem BioAssay (EPA / NIEHS).

The source made the active and inactive calls. The calls were made as follows: active = hit-call score of the fitted dose curve at least 0.9, where 1 is the maximum; inactive = score below 0.9.

Read-out in assay [1]: TIMP metallopeptidase inhibitor 2 (TIMP2), TIMP2 (gene 7077)
The assay is described as follows: BSK_KF3CT_TIMP2: BioMAP Diversity Plus: KF3CT Assay for TIMP metallopeptidase inhibitor 2 (TIMP2) Biomarker Activity (AID 2283071). The conditions noted are these: primary human keratinocytes with fibroblasts; actives raise or lower the signal. The method in brief: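 Chemicals were dosed onto human skin primary co-cultures of keratinocytes and foreskin fibroblasts, and TIMP-2 was measured by ELISA after 24 hours. Activity in either direction was fitted relative to DMSO.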

Read-out in assay [2]: Transforming growth factor beta 1 (TGFb1), TGFB1 (gene 7040)
As to the kind of experiment: BSK_KF3CT_TGFb1: BioMAP Diversity Plus: KF3CT Assay for Transforming growth factor beta 1 (TGFb1) Biomarker Activity (AID 2283072). The conditions noted are these: primary human keratinocytes with fibroblasts; actives raise or lower the signal. The method in brief:
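KF3CT co-culture (keratinocytes + fibroblasts), 24 h exposure → TGF-b1 ELISA → bidirectional fit, DMSO = baseline. Parallel SRB total-protein staining (0.1% SRB, 10% TCA fixation, 560 nm) for cytotoxicity.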

Read-out in assay [3]: C-C motif chemokine 2 (Homo sapiens) (UniProt P13500)
As to the kind of experiment: BSK_KF3CT_MCP1: BioMAP Diversity Plus: KF3CT Assay for Monocyte Chemoattractant Protein 1 (MCP1/CCL2) Biomarker Activity (AID 2283073). The following applies: primary human keratinocytes with fibroblasts; actives raise or lower the signal. The essentials: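 Human keratinocyte–foreskin fibroblast co-culture; MCP-1 measured by ELISA 24 h after dosing. Bidirectional fit vs DMSO; cytotoxicity tracked by SRB total protein in parallel cultures.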

Read-out in assay [4]: Matrix Metallopeptidase 9 (MMP9), MMP9 (gene 4318)
As to the kind of experiment: BSK_KF3CT_MMP9: BioMAP Diversity Plus: KF3CT Assay for Matrix Metallopeptidase 9 (MMP9) Biomarker Activity (AID 2283074). The following applies: primary human keratinocytes with fibroblasts; actives raise or lower the signal. The essentials: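 Values come from bidirectional fitting relative to DMSO of MMP-9 levels, which were measured by ELISA. Measurements were taken 24 h after chemical dosing of a keratinocyte and foreskin fibroblast co-culture.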

Read-out in assay [5]: urokinase plasminogen activator (uPA), PLAU (gene 5328)
As to the kind of experiment: BSK_KF3CT_uPA: BioMAP Diversity Plus: KF3CT Assay for urokinase plasminogen activator (uPA) Biomarker Activity (AID 2283075). The following applies: primary human keratinocytes with fibroblasts; actives raise or lower the signal. The method in brief:
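Values derive from bidirectional fitting against DMSO controls. Keratinocyte/foreskin fibroblast co-cultures received chemical; 24 h later uPA was detected by ELISA, with SRB total-protein staining in parallel wells for overt cytotoxicity.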

Read-out in assay [6]: CD40, CD40 (gene 958)
As to the kind of experiment: BSK_LPS_CD40: BioMAP Diversity Plus: LPS Assay for CD40 Biomarker Activity (AID 2283076). The conditions noted are these: primary human HUVEC with PBMC; actives raise or lower the signal. The essentials:
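HUVEC plus PBMC co-culture stimulated with LPS; CD40 quantified by ELISA 24 h after compound dosing. Fitting was bidirectional relative to DMSO. SRB staining of parallel cultures flagged overt cytotoxicity.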

Read-out in assay [7]: E-selectin (Homo sapiens) (UniProt P16581)
The assay is described as follows: BSK_LPS_Eselectin: BioMAP Diversity Plus: LPS Assay for Eselectin Biomarker Activity (AID 2283077). The following applies: primary human HUVEC with PBMC; actives raise or lower the signal. The essentials:
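Human umbilical vein endothelial cells co-cultured with PBMC under LPS stimulation; cell-surface E-selectin measured by ELISA 24 h after dosing. Change in either direction versus DMSO, with SRB total-protein staining in parallel cultures for cytotoxicity.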

Read-out in assay [8]: Interleukin-8 (IL8), CXCL8 (gene 3576)
The assay is described as follows: BSK_LPS_IL8: BioMAP Diversity Plus: LPS Assay for Interleukin-8 (IL8) Biomarker Activity (AID 2283078). The conditions noted are these: primary human HUVEC with PBMC; actives raise or lower the signal. The method in brief:
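Human umbilical vein endothelial cells co-cultured with PBMC, LPS-stimulated, exposed to compound for 24 h. IL-8 quantified by ELISA; fitted in both directions against DMSO, with SRB total-protein staining of parallel cultures for cytotoxicity.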

Assay [9] can be described thus: BSK_LPS_SRB: Viability Assessment in the BioMAP Diversity Plus: LPS Assay (AID 2283079).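 Also: total protein by sulforhodamine B absorbance as a cytotoxicity measure; measured one day after compound addition; fitted in both directions against DMSO so loss or gain of signal counts.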 The conditions noted are these: primary human HUVEC with PBMC. The essentials:
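Co-culture of human umbilical vein endothelial cells and PBMC, read 24 h after dosing. Total protein by 0.1% SRB staining after 10% TCA fixation, absorbance at 560 nm; bidirectional fit against DMSO.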

Read-out in assay [10]: Interleukin-1 alpha (IL1a), IL1A (gene 3552)
As to the kind of experiment: BSK_LPS_IL1a: BioMAP Diversity Plus: LPS Assay for Interleukin-1 alpha (IL1a) Biomarker Activity (AID 2283080). The following applies: primary human HUVEC with PBMC; actives raise or lower the signal. The method in brief:
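Human umbilical vein endothelial cells co-cultured with PBMC and stimulated with LPS; IL-1a measured by ELISA 24 h after dosing. Bidirectional fitting against DMSO; cytotoxicity checked by SRB staining in parallel cultures.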

Read-out in assay [11]: Monocyte Chemoattractant Protein-1 (MCP1), CCL2 (gene 6347)
The assay is described as follows: BSK_LPS_MCP1: BioMAP Diversity Plus: LPS Assay for Monocyte Chemoattractant Protein-1 (MCP1) Biomarker Activity (AID 2283081). The conditions noted are these: primary human HUVEC with PBMC; actives raise or lower the signal. The method in brief:
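Human umbilical vein endothelial cells co-cultured with PBMC, LPS-stimulated; secreted MCP-1 measured by ELISA 24 h after compound addition. Bidirectional curve fitting against DMSO baseline; SRB total-protein staining in parallel cultures for cytotoxicity.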

Assay [12] can be described thus: BSK_LPS_PGE2: BioMAP Diversity Plus: LPS Assay for Prostaglandin E2 (PGE2) Biomarker Activity (AID 2283082).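 As to AC50: secreted prostaglandin E2 measured by ELISA in LPS-stimulated co-culture.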 The following applies: primary human HUVEC with PBMC; actives raise or lower the signal. The method in brief:
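Compounds were added to the LPS co-culture of endothelium and PBMC, and PGE2 was measured by ELISA after 24 h. Responses in either direction were fitted with DMSO as baseline.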

Read-out in assay [13]: Tumor necrosis factor (Homo sapiens) (UniProt P01375)
The assay is described as follows: BSK_LPS_TNFa: BioMAP Diversity Plus: LPS Assay for Tumour Necrosis Factor alpha (TNFa) Biomarker Activity (AID 2283085).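 As to AC50: TNFa protein level quantified by ELISA in the co-culture.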 The following applies: primary human HUVEC with PBMC; actives raise or lower the signal. The method in brief:
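Cells (umbilical vein endothelium plus peripheral blood mononuclear cells) were dosed with chemical, incubated 24 h, then TNFa was quantified by ELISA; values derive from bidirectional fitting with DMSO as baseline.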

Read-out in assay [14]: Vascular cell adhesion molecule 1 (VCAM1), VCAM1 (gene 7412)
The assay is described as follows: BSK_LPS_VCAM1: BioMAP Diversity Plus: LPS Assay for Vascular cell adhesion molecule 1 (VCAM1) Biomarker Activity (AID 2283086). The following applies: primary human HUVEC with PBMC; actives raise or lower the signal. The essentials:
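Cells are dosed in an LPS-stimulated endothelial/mononuclear co-culture and, after 24 h, VCAM-1 is quantified by ELISA. Activity in either direction is fitted relative to the DMSO negative control.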

Read-out in another assay: CD38, CD38 (gene 952)
As to the kind of experiment: BSK_SAg_CD38: BioMAP Diversity Plus: SAg Assay for CD38 Biomarker Activity (AID 2283087). The following applies: primary human HUVEC with PBMC; actives raise or lower the signal. The essentials:
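CD38 quantified by ELISA (fluorescence) in a superantigen-activated endothelial cell–PBMC co-culture at 24 h post-dose. Activity fitted in both directions relative to DMSO; parallel SRB and Alamar Blue cytotoxicity read-outs.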

Read-out in assay [15]: CD40, CD40 (gene 958)
As to the kind of experiment: BSK_SAg_CD40: BioMAP Diversity Plus: SAg Assay for CD40 Biomarker Activity (AID 2283088). The following applies: primary human HUVEC with PBMC; actives raise or lower the signal. The essentials: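 HUVEC plus PBMC co-culture, superantigen-activated, with CD40 read by ELISA 24 h after dosing. Curves fitted in both directions against DMSO. Overt cytotoxicity checked by parallel SRB total-protein staining.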

Read-out in the next assay: CD69, CD69 (gene 969)
The assay is described as follows: BSK_SAg_CD69: BioMAP Diversity Plus: SAg Assay for CD69 Biomarker Activity (AID 2283089). The conditions noted are these: primary human HUVEC with PBMC; actives raise or lower the signal. The essentials: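 ELISA, fluorescence read-out: CD69 on human umbilical vein endothelial cell + PBMC co-culture, 24 h post-dosing. Gain or loss of signal fitted bidirectionally against DMSO baseline.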

Read-out in assay [16]: Monocyte Chemoattractant Protein-1 (MCP1), CCL2 (gene 6347)
As to the kind of experiment: BSK_SAg_MCP1: BioMAP Diversity Plus: SAg Assay for Monocyte Chemoattractant Protein-1 (MCP1) Biomarker Activity (AID 2283090). The conditions noted are these: primary human HUVEC with PBMC; actives raise or lower the signal. The essentials: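 Values derive from bidirectional fitting of ELISA-measured MCP1 against DMSO controls. Readings were taken 24 h after dosing human vascular endothelial cells co-cultured with peripheral blood mononuclear cells under superantigen stimulation.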

Read-out in assay [17]: Tissue Factor, F3 (gene 2152)
The assay is described as follows: BSK_LPS_TissueFactor: BioMAP Diversity Plus: LPS Assay for Tissue Factor Biomarker Activity (AID 2283084). The conditions noted are these: primary human HUVEC with PBMC; actives raise or lower the signal. The essentials: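 Human umbilical vein endothelial cells co-cultured with PBMC were dosed with compound. Cell-surface CD142 was measured by ELISA 24 h later. Activity was fitted bidirectionally against DMSO, with SRB total-protein staining in parallel cultures for cytotoxicity.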

Read-out in assay [18]: Macrophage colony-stimulating factor (MCSF), CSF1 (gene 1435)
The assay is described as follows: BSK_LPS_MCSF: BioMAP Diversity Plus: LPS Assay for Macrophage colony-stimulating factor (MCSF) Biomarker Activity (AID 2283083). The following applies: primary human HUVEC with PBMC; actives raise or lower the signal. The method in brief:
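HUVEC–PBMC co-culture, M-CSF measured by ELISA 24 h after chemical dosing. Fitted in both directions relative to DMSO as negative control; overt cytotoxicity assessed by SRB total-protein staining in parallel cultures.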

E-selectin (Homo sapiens), sequence (P16581 whole entry, looked up): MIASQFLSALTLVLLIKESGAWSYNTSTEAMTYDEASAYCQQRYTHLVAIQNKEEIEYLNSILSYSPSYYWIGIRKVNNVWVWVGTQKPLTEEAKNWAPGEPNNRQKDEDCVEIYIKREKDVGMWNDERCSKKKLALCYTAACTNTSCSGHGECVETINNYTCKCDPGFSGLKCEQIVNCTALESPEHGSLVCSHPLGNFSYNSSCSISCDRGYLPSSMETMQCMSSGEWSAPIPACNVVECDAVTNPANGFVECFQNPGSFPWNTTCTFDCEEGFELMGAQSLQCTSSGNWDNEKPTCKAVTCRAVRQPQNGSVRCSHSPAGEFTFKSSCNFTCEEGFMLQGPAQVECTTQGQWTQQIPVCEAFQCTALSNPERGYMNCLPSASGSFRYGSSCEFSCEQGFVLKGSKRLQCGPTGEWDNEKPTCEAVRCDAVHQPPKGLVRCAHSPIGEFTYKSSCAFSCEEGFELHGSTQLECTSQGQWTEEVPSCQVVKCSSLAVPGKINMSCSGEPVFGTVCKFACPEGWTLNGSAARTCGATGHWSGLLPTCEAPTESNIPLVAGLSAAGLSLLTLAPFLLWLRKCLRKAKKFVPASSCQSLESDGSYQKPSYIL
Tumor necrosis factor (Homo sapiens), sequence (P01375 whole entry, looked up): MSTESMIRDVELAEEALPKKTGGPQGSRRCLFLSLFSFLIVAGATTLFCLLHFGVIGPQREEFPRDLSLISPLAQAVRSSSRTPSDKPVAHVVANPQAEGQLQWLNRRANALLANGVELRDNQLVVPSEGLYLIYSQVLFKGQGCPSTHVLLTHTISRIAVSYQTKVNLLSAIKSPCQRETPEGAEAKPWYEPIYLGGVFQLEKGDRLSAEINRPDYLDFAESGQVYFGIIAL

Take `c1ccc2c(c1)sc1ccccc12`: the outcome was “inactive” in [1]; “inactive” in assay [2]; “inactive” in assay [3]; “inactive” in assay [4]; “inactive” in [5]; “inactive” with CD40, CD40 (gene 958) [6]. Moreover, the outcome in [7], in assay [8], in assay [9], in [10], in assay [11] and in assay [13] was inactive. Moreover, the outcome was “inactive” in assay [14]; “inactive” with CD38, CD38 (gene 952); “inactive” with CD40, CD40 (gene 958) [15]; “inactive” with CD69, CD69 (gene 969); “inactive” in assay [16]. Moreover, the half-maximal activity concentration (AC50) in assay [12] is 0.596 µM (active).

For `CCOP(=S)(NC(C)C)Oc1ccccc1C(=O)OC(C)C` (stereo not given), the outcome was “inactive” in assay [1]; “inactive” in assay [2]; “inactive” in assay [3]; “inactive” in [4]; “inactive” in [5]; “inactive” in the assay with CD40, CD40 (gene 958) [6]. Moreover, the result in assay [7], in assay [8], in assay [9], in [10], in assay [11] and in assay [12] was inactive. Also, the outcome in assay [17] was “inactive”; in the assay with CD38, CD38 (gene 952), “inactive”; with CD40, CD40 (gene 958) [15], “inactive”; in the assay with CD69, CD69 (gene 969), “inactive”; in [16], “inactive”. Moreover, the AC50 in assay [13] is 4.8 µM (active).

Consider `CCOP(=S)(Oc1ccc([N+](=O)[O-])cc1)c1ccccc1` (stereo not given), for which the outcome in assay [1] was “inactive”; in assay [2], “inactive”; in assay [3], “inactive”; in assay [4], “inactive”; in assay [5], “inactive”; in the assay with CD40, CD40 (gene 958) [6] it was “inactive”. Further, the outcome in assay [7], in assay [8], in assay [9], in [10], in assay [11] and in [12] was inactive. For the same compound, the outcome in assay [17] is “inactive”; with CD69, CD69 (gene 969) it was “inactive”; in assay [16] it was “inactive”. Besides, the AC50 in [18] was 13.7 µM (active); in [13], 2.84 µM (active); in the assay with CD38, CD38 (gene 952), 14.2 µM (active); with CD40, CD40 (gene 958) [15] it was 14 µM (active).
